According to the supplement of paper PMC4100887:
± gives the standard deviation of the averaged measurements.

How the values were obtained:
IMR-90 = experiment: relative cell viability (ATPlite) vs untreated control (fraction); higher = less toxic; conditions: 1 µM; 72 h
K562 [1] = experiment: as above; conditions: 1 µM; 72 h
K562 [2] = experiment: relative cell viability (ATPlite) vs untreated control, with imatinib (fraction); higher = less toxic; conditions: 1 µM; 72 h; imatinib 0.125 µM

Structure (SMILES) | relative cell viability (IMR-90) | relative cell viability (K562 [1]) | relative cell viability (K562 [2])
Cc1cncc2cccc(S(=O)(=O)N3CCCN(C(=O)CN)C[C@@H]3C)c12 [Rho Kinase Inhibitor IV] | 1.05 ± 0.12 | 0.809 ± 0.065 | 0.669 ± 0.031
O=C(Nc1cc(C(F)(F)F)cc(C(F)(F)F)c1)c1cc(Cl)ccc1O [IKK-2 Inhibitor V] | 0.878 ± 0.28 | 0.505 ± 0.03 | 0.477 ± 0.011
Brc1c(Br)c(Br)c2n[nH]nc2c1Br [Casein Kinase II Inhibitor I] | 1 ± 0.059 | 0.952 ± 0.068 | 0.833 ± 0.03
Cc1nc(-c2ccccc2)c(-c2ccncc2)o1 | 1.02 ± 0.093 | 0.835 ± 0.077 | 0.649 ± 0.16
c1ccc(-c2n[nH]c3c2oc2ccccc23)cc1 | 0.943 ± 0.083 | 0.868 ± 0.038 | 0.732 ± 0.04
N#Cc1cc([N+](=O)[O-])c2sc(C(N)=O)[n+]([O-])c2c1 [Polo-like Kinase Inhibitor II, BTO-1] | 1.01 ± 0.12 | 0.88 ± 0.081 | 0.709 ± 0.056
O=C(Nc1ccc(Cl)cc1)c1ccccc1NCc1ccncc1 [VEGF Receptor Tyrosine Kinase Inhibitor II] | 0.987 ± 0.064 | 0.852 ± 0.056 | 0.802 ± 0.036
NCCNc1ncc(C(N)=O)c(Nc2cccc(C(F)(F)F)c2)n1 [Syk Inhibitor II] | 0.974 ± 0.079 | 0.949 ± 0.058 | 0.773 ± 0.048
Cc1nc2cc3nc(-c4cccs4)cnc3cc2n1C | 0.894 ± 0.058 | 0.343 ± 0.04 | 0.288 ± 0.015
CCCCCCCCCCCCCCCCn1cc[n+](Cc2ccccc2)c1C [eEF-2 Kinase Inhibitor, NH125] | 0.948 ± 0.11 | 0.506 ± 0.092 | 0.401 ± 0.1
O=C1c2ccccc2-c2nc3nnnn3nc21 [PDK1/Akt/Flt Dual Pathway Inhibitor] | 0.856 ± 0.069 | 0.028 ± 0.0014 | 0.0249 ± 0.0025
CC(C)(C)c1nc2c3cc[nH]c(=O)c3c3cc(F)ccc3c2[nH]1 [JAK Inhibitor I] | 1.01 ± 0.045 | 0.796 ± 0.072 | 0.72 ± 0.035
N#CCCc1ccc2c(c1)-c1[nH]c3ccc([N+](=O)[O-])cc3c1CC(=O)N2 [Alsterpaullone, 2-Cyanoethyl] | 1 ± 0.039 | 0.307 ± 0.05 | 0.153 ± 0.036
Cc1cc(Nc2nc(-c3ccccc3)nc3ccccc23)n[nH]1 [GSK-3 Inhibitor XIII] | 1 ± 0.059 | 0.937 ± 0.041 | 0.711 ± 0.034
COc1cc2ncn(-c3cc(OCc4ccccc4S(C)(=O)=O)c(C#N)s3)c2cc1OC [IKK-3 Inhibitor IX] | 1.02 ± 0.11 | 0.843 ± 0.084 | 0.764 ± 0.036
O=C(c1ccc(Nc2nccc(-c3cc4ccccc4s3)n2)cc1)N1CCC(N2CCCC2)CC1 [IKK Inhibitor VII] | 0.972 ± 0.066 | 0.773 ± 0.022 | 0.632 ± 0.031
Cn1c2ccccc2c2c3c(c4c5ccccc5n(CCC#N)c4c21)CNC3=O | 1.03 ± 0.093 | 0.854 ± 0.1 | 0.739 ± 0.048
COc1cc2ncnc(Nc3ccc(Cl)cc3Cl)c2cc1OC [Ste11 MAPKKK Activation Inhibitor] | 0.946 ± 0.13 | 0.802 ± 0.084 | 0.71 ± 0.076
NS(=O)(=O)c1ccc(N=Nc2c(O)[nH]c3ccc(Br)cc23)cc1 [Cdk2 Inhibitor II] | 1.22 ± 0.2 | 0.839 ± 0.084 | 0.825 ± 0.052
O=C(O)C=Cc1cc(Br)c(Br)c(Br)c1Br [Casein Kinase II Inhibitor III, TBCA] | 0.889 ± 0.14 | 0.988 ± 0.082 | 0.836 ± 0.044
O=C(Nc1ccncc1)Nc1c(Cl)cc(Cl)cc1Cl [Rho Kinase Inhibitor II] | 1.08 ± 0.11 | 0.856 ± 0.056 | 0.743 ± 0.03

Structure (SMILES) | relative cell viability (IMR-90) | relative cell viability (K562 [1]) | relative cell viability (K562 [2])
CCCC(=O)Oc1ccc2[nH]c(C(=O)c3cc4ccccc4[nH]3)cc2c1 [PDGF Receptor Tyrosine Kinase Inhibitor II] | 1.01 ± 0.064 | 0.812 ± 0.097 | 0.77 ± 0.025
c1nc2c(NC3CCCCC3)nc(Nc3ccc(N4CCOCC4)cc3)nc2[nH]1 [Reversine] | 0.936 ± 0.08 | 0.578 ± 0.048 | 0.398 ± 0.075
Cc1ccc([N+](=O)[O-])cc1S(=O)(=O)N(C)/N=C/c1cnc2ccc(Br)cn12 [PI 3-Kα Inhibitor VIII] | 0.166 ± 0.031 | 0.763 ± 0.071 | 0.681 ± 0.044
CC(=O)c1ccc(N2CCOCC2)cc1O [DNA-PK Inhibitor III] | 1.02 ± 0.093 | 0.878 ± 0.059 | 0.782 ± 0.027
O=C1C(Cl)=C(N2C(=O)CCC2=O)C(=O)c2ccccc21 [MEK Inhibitor II] | 1.01 ± 0.11 | 0.802 ± 0.089 | 0.653 ± 0.071
Cn1cnc2cc3c(Nc4cccc(Br)c4)ncnc3cc21 | 0.973 ± 0.054 | 1.02 ± 0.078 | 0.874 ± 0.02
O=C1NC(=O)C(c2c[nH]c3ccccc23)=C1c1c[nH]c2ccccc12 [Bisindolylmaleimide IV] | 0.826 ± 0.14 | 0.936 ± 0.053 | 0.851 ± 0.024
N#CC(c1ccnc(NCCc2cccnc2)n1)c1nc2ccccc2s1 (centres undefined) [JNK Inhibitor V] | 1.01 ± 0.077 | 0.851 ± 0.092 | 0.703 ± 0.056
O=C1Cc2c([nH]c3ccc([N+](=O)[O-])cc23)-c2ccccc2N1 [Alsterpaullone] | 0.946 ± 0.067 | 0.906 ± 0.074 | 0.812 ± 0.026
N#C/C(=C(/N)Sc1ccccc1N)c1cccc(C(O)c2ccncc2)c1 (centres undefined) [MEK Inhibitor I] | 1.02 ± 0.1 | 0.732 ± 0.045 | 0.581 ± 0.03
Cn1c(O)c(-c2[nH]c3ccccc3c2N=O)c2ccc(Br)cc21 [GSK-3 Inhibitor IX, Control, MeBIO] | 0.976 ± 0.047 | 0.964 ± 0.014 | 0.8454 ± 0.0073
CC(C)(C)c1ccc(S(=O)(=O)Nc2ccc(-n3ccnc3)cc2)cc1 [Stem-Cell Factor/c-Kit Inhibitor, ISCK03] | 0.897 ± 0.068 | 0.818 ± 0.096 | 0.742 ± 0.038
Cn1nc2c3c(cccc31)C(=O)c1ccccc1-2 [JNK Inhibitor, Negative Control] | 1.02 ± 0.11 | 0.869 ± 0.083 | 0.733 ± 0.038
N#Cc1c(NC(=O)c2cccc3ccccc23)sc2c1CCCC2 [JNK Inhibitor IX] | 0.97 ± 0.044 | 0.143 ± 0.058 | 0.101 ± 0.04
CCCCn1c2ccc(O)cc2c2c3c(c(-c4ccccc4Cl)cc21)C(=O)NC3=O [Wee1 Inhibitor II] | 0.754 ± 0.44 | 0.876 ± 0.086 | 0.748 ± 0.1
COc1nccc(-c2c(-c3ccc(F)cc3)ncn2C2CCC(O)CC2)n1 (centres undefined) | 0.964 ± 0.038 | 0.86 ± 0.11 | 0.794 ± 0.067
O=C(c1ccccc1)c1ccc(N2CCOCC2)cc1O [DNA-PK Inhibitor V] | 1.01 ± 0.094 | 0.878 ± 0.066 | 0.756 ± 0.03
COc1ccc(CNc2nc(N(CCO)CCO)nc3c2ncn3C(C)C)cc1 [Cdk2 Inhibitor III] | 0.927 ± 0.086 | 0.855 ± 0.061 | 0.772 ± 0.058
CN1C(=O)C(c2c[nH]c3ccccc23)=C(c2c[nH]c3ccccc23)C1=O [Bisindolylmaleimide V] | 0.936 ± 0.091 | 0.88 ± 0.053 | 0.77 ± 0.0092
CNc1cc2c(Nc3cccc(Br)c3)ncnc2cn1 | 1.04 ± 0.053 | 0.995 ± 0.043 | 0.807 ± 0.023
C[S+]([O-])c1ccc(-c2nc(-c3ccc(F)cc3)c(-c3ccncc3)[nH]2)cc1 (centres undefined) | 0.994 ± 0.062 | 0.921 ± 0.054 | 0.751 ± 0.048

Structure (SMILES) | relative cell viability (IMR-90) | relative cell viability (K562 [1]) | relative cell viability (K562 [2])
COc1ccc(Cl)cc1NC(=O)Nc1cc(C)nc2ccccc12 [IGF-1R Inhibitor II] | 1.04 ± 0.08 | 0.933 ± 0.014 | 0.798 ± 0.018
O=Nc1c(-c2c(O)[nH]c3cc(Br)ccc23)[nH]c2ccccc12 [GSK-3 Inhibitor IX] | 0.935 ± 0.077 | 0.779 ± 0.036 | 0.599 ± 0.044
c1ccc(-c2cnc(Nc3ccc(OCCN4CCCC4)cc3)s2)cc1 [Flt-3 Inhibitor III] | 0.924 ± 0.052 | 0.916 ± 0.065 | 0.797 ± 0.031
N#Cc1c(C2CCNCC2)cc(-c2c(O)cccc2OCC2CC2)nc1N [IKK-2 Inhibitor VIII] | 1.01 ± 0.12 | 0.871 ± 0.048 | 0.718 ± 0.021
CN1C(=O)C(Cc2c[nH]c3ccccc23)NC1=S (centres undefined) [Necrostatin-1] | 0.915 ± 0.058 | 0.921 ± 0.1 | 0.785 ± 0.044
COc1ccc(COc2ccc(Cc3cnc(N)nc3N)cc2OC)cc1 [cFMS Receptor Tyrosine Kinase Inhibitor] | 1.05 ± 0.12 | 0.789 ± 0.061 | 0.699 ± 0.007
CC(C)[C@H](CO)Nc1nc(Nc2cccc(Cl)c2)c2ncn(C(C)C)c2n1 [Purvalanol A] | 1.04 ± 0.11 | 0.885 ± 0.065 | 0.75 ± 0.072
COc1cc2ncnc(Nc3ccc(O)c(Br)c3)c2cc1OC [JAK3 Inhibitor II] | 1.01 ± 0.09 | 0.815 ± 0.037 | 0.717 ± 0.032
O=C1C(=Cc2ccc(O)cc2)C2=Nc3ccccc3C2=C1C1=C2C(=Nc3ccccc32)C(=Cc2ccc(O)cc2)C1=O [Scytonemin, Lyngbya sp.] | 0.834 ± 0.054 | 0.986 ± 0.052 | 0.821 ± 0.089
O=C(Nc1ccc(-c2cn[nH]c2)cc1)C1COc2ccccc2O1 (centres undefined) [Rho Kinase Inhibitor V] | 1.09 ± 0.066 | 0.824 ± 0.075 | 0.687 ± 0.028
c1ccc2c(-c3ccncc3)c[nH]c2c1 [Rho Kinase Inhibitor III, Rockout] | 0.814 ± 0.19 | 0.833 ± 0.097 | 0.683 ± 0.029
COc1cc2c(cc1OC)-c1[nH]nc(Nc3cccc(F)c3)c1C2 [PDGF Receptor Tyrosine Kinase Inhibitor IV] | 0.43 ± 0.07 | 0.0468 ± 0.0021 | 0.0404 ± 0.0032
CC[C@@H](CO)Nc1nc(NCc2ccc(-c3ccccn3)cc2)c2ncn(C(C)C)c2n1 [CR8, (S)-Isomer] | 0.107 ± 0.035 | 0.0828 ± 0.015 | 0.0705 ± 0.018
CCCCc1c(-c2ccc(OC)cc2)[nH]c2nccnc12 [Aloisine, RP106] | 0.897 ± 0.069 | 0.929 ± 0.046 | 0.819 ± 0.05
O=C1NCCc2[nH]c(-c3ccnc(-c4cnc5ccccc5c4)c3)cc21 [MK-2 Inhibitor III] | 0.884 ± 0.11 | 0.837 ± 0.085 | 0.709 ± 0.057
O=C1Nc2ccc(Br)cc2/C1=C/c1cc2c([nH]1)CCCC2 [VEGF Receptor 2 Kinase Inhibitor II] | 0.979 ± 0.059 | 0.864 ± 0.081 | 0.782 ± 0.054
Nc1nccc(-c2c(-c3ccc(F)cc3)ncn2C2CCNCC2)n1 | 0.923 ± 0.084 | 0.755 ± 0.05 | 0.662 ± 0.046
CCCCc1c(-c2ccc(O)cc2)[nH]c2nccnc12 [Aloisine A, RP107] | 0.913 ± 0.06 | 0.884 ± 0.048 | 0.77 ± 0.032
O=C(Nc1cc(Cl)cc2c1[nH]c1cnccc12)c1cccnc1 [IKK Inhibitor X] | 0.946 ± 0.061 | 0.896 ± 0.069 | 0.804 ± 0.023
Cc1cc(C=C2C(=O)C=CC2=O)cc(C)c1O | 0.928 ± 0.045 | 0.736 ± 0.16 | 0.595 ± 0.12
COc1cc2ncnc(Nc3ccc(Oc4ccccc4)cc3)c2cc1OC [Src Kinase Inhibitor I] | 0.956 ± 0.063 | 0.839 ± 0.088 | 0.692 ± 0.05
